In PubChem BioAssay (NCATS) one finds Potency and activity (max response) data, which are given here for 24 compounds.

Assay [1] can be described thus: Viability qHTS for spleen associated tyrosine kinase inhibitor (SYKi) naive MV4-11 cells (AID 1963823). Also: nearly all actives have a fitted effect of over 40% in size. The method in brief: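 Viability of MV4-11 AML cells lacking prior SYK inhibitor exposure is scored by CellTiter-Glo luminescence following 72 hr compound incubation at 37 C, 5% CO2, seeded at 500 cells per well.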
Assay [2] can be described thus: Viability qHTS for spleen associated tyrosine kinase inhibitor (SYKi) drug resistant MV4-11 cells (AID 1963824). Also: nearly all actives have a fitted effect of over 35% in size. In a few lines: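 CellTiter-Glo luminescence, read 10 min after reagent addition, reports viability after a 72 hr compound exposure. Cells are an MV4-11 line made resistant to SYK inhibition, seeded at 500 per well onto compound-containing plates.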
Assay [3] in a line: Cellular viability qHTS for adrenocortical cancer (ACC) cell line SW-13 (AID 1963989). Also: nearly all actives have a fitted effect of over 65% in size.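 As to activity (max response): cells grown in serum-free medium with ITS supplement; % is scaled to controls: 0 for no effect and ±100 for the full control effect.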 The conditions noted are these: SW-13 ACC cells viability, CellTiter-Glo, 48 h; activity (max response): stronger effect = lower value. The method in brief: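 Here, serum-free SW-13 cultures were dosed up to 46 uM. Following 48 h, ATP-dependent luminescence (CellTiter-Glo) reported viable cells, and logistic modeling produced IC50 values.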

Assay [4] in a line: Cellular viability qHTS for adrenocortical cancer (ACC) cell line NCI-H295R (AID 1963990). Also: nearly all actives have a fitted effect of over 60% in size. The method in brief:
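Viability of NCI-H295R after 48 h of treatment (final up to 46 uM) measured through cellular ATP luminescence.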

SMILES strings stand for the structures. Values joined by “and” are separate entries in the source; they are usually repeats but may differ in a detail not shown here. Equal entries are not always repeated. Results filed as inconclusive are left out. A number with no mark means an inactive call. Active and inactive are the calls of the source. Calls follow the shape of the dose curve; as a rule, active = well fitted curve in the direction sought with a large enough effect; inconclusive = small, poorly fitted or top-dose-only effect, or another doubt; inactive = no such curve, though single readings can be large; an effect the other way counts as inactive or inconclusive.
Potency is read from the fitted curve at half-maximal effect.

For `COc1ccccc1N1CCN(CC(O)COc2cc(OC)c(OC)c(OC)c2)CC1` (stereo unspecified), the Potency entry in assay [1], in assay [2] and in assay [4] was “inactive” throughout. Besides, the activity (max response) in assay [3] is 13.2%.
`COCc1c(-c2ccc(NC(=O)Nc3cc(C(F)(F)F)ccc3F)c(F)c2)c2c(N)ncnn2c1CN1CCOCC1`: the Potency in assay [1] was 0.0105 µM (active); in assay [2] it was 0.0164 µM (active). Besides, the activity (max response) in assay [3] is -5.64%. The Potency result in assay [4] is “inactive”.
Take `Cn1cc(-c2c[nH]c3ncnc(N4CCOCC4)c23)cn1`: the Potency is 13.2 µM (active) in assay [1] and 14.8 µM (active) in assay [2]. The activity (max response) in assay [3] was 0.0559%. Also, the Potency entry in assay [4] was “inactive”.
As for `C=CC(=O)Nc1cccc(Nc2nc(Nc3ccc(Oc4ccnc(C(=O)NC)c4)cc3)ncc2F)c1`, the Potency in assay [1] was 4.61 µM (active) and 2.63 µM (active); in assay [2] it was 5.8 µM (active) and 4.17 µM (active); in assay [3] it was 17.8 µM (active); in assay [4] it was 17.8 µM (active).
On to `Cc1c(N(C)C)c(=O)n(-c2ccccc2)n1C`, for which the Potency entry in assay [1], in assay [2] and in assay [4] was “inactive” throughout. In addition, in assay [3], the activity (max response) was 10.1%.
As to `CC[C@@]1(O)C(=O)OCc2c1cc1n(c2=O)Cc2c-1nc1ccccc1c2/C=N/OC(C)(C)C`, the Potency was 0.0084 µM (active) in assay [1], 0.006 µM (active) in assay [2] and 0.013 µM (active) in assay [3]. Also, the Potency result in assay [4] is “inactive”.
On to `CC(C)(Cc1ccc2ccccc2c1)NC[C@@H](O)COc1cccc(Cl)c1C#N`, for which the Potency is 6.61 µM (active) in assay [1], 6.61 µM (active) in assay [2], 6.31 µM (active) in assay [3] and 6.31 µM (active) in assay [4].
`C[C@@H]1C[C@H]2[C@@H]3C[C@H](F)C4=CC(=O)C(Cl)=C[C@]4(C)[C@@]3(F)[C@@H](O)C[C@]2(C)[C@@]1(O)C(=O)CO`: the Potency in assay [1] is 4.73 µM (active); in assay [2], 11.9 µM (active). For the same compound, the activity (max response) in assay [3] is -6.49%. Besides, the Potency result in assay [4] is “inactive”.
In the case of `CN(C)CCNC(=O)NC[C@H]1CC[C@@H]2[C@H](O1)c1cc(C(F)(F)F)ccc1N[C@H]2c1ccccc1`, the Potency in assay [1] is 0.148 µM (active); in assay [2] it was 0.132 µM (active); in assay [3], 0.251 µM (active); in assay [4], 0.891 µM (active).
Regarding `CC(=O)[C@]1(N)Cc2c(O)c3c(c(O)c2[C@@H](O[C@H]2C[C@H](O)[C@H](O)CO2)C1)C(=O)c1ccccc1C3=O`, the Potency in assay [1] is 5.9 µM (active); in assay [2], 4.68 µM (active). In assay [3], the activity (max response) was -6.73%. The Potency result in assay [4] was “inactive”.
Consider `CCOCCn1c(N2CCCN(C)CC2)nc2ccccc21`, for which the Potency entry in assay [1], in assay [2] and in assay [4] was “inactive” each time. Also, the activity (max response) in assay [3] was -8.77%.
Regarding `COc1cc(OC)cc(OC)c1`, the Potency result in assay [1], in assay [2] and in assay [4] was “inactive” in each case. Besides, the activity (max response) in assay [3] was 5.62%.
For `Nc1ccc([N+](=O)[O-])c(C(F)(F)F)c1`, the Potency result in assay [1], in assay [2] and in assay [4] was “inactive” in each case. For the same compound, the activity (max response) in assay [3] was 0.003%.
For `COc1nccnc1NS(=O)(=O)c1ccc(N)cc1`, the Potency entry in assay [1], in assay [2] and in assay [4] was “inactive” throughout. Besides, the activity (max response) in assay [3] was 1.63%.
On to `C/C=C/c1ccc(OC)cc1`, for which the Potency result in assay [1], in assay [2] and in assay [4] was “inactive” in each case. Also, the activity (max response) in assay [3] is 7.49%.
As to `Nc1ncnc(Nc2ccc(OCc3ccccc3)c(Cl)c2)c1/C=N/OCCN1CCOCC1`, the Potency in assay [1] is 8.33 µM (active); in assay [2], 7.42 µM (active); in assay [3], 17.8 µM (active); in assay [4] it was 15.8 µM (active).
On to `O=C(O)c1ccc(S(=O)(=O)N(Cl)Cl)cc1`, for which the Potency entry in assay [1], in assay [2] and in assay [4] was “inactive” each time. The activity (max response) in assay [3] was 9.06%.
With `Cc1ccc2cc(-c3c(C)ccc(C(=O)c4c(-c5ccccc5)n(C)n(-c5ccccc5)c4=O)c3N)ccc2n1`, the Potency was 4.61 µM (active) in assay [1] and 9.34 µM (active) in assay [2]. For the same compound, the activity (max response) in assay [3] was -12.9%. Moreover, the Potency entry in assay [4] was “inactive”.
On to `NC(=S)N/N=C/c1cccnc1`, for which the Potency entry in assay [1], in assay [2] and in assay [4] was “inactive” throughout. Moreover, the activity (max response) in assay [3] is -1.7%.
On to `Cc1oc(=O)oc1COC(=O)[C@@H]1N2C(=O)[C@@H](NC(=O)[C@H](N)c3ccccc3)[C@H]2SC1(C)C`, for which the Potency entry in assay [1], in assay [2] and in assay [4] was “inactive” in each case. In addition, in assay [3], the activity (max response) is 7.35%.
`Cc1cc(O)c(-c2ccc([C@@H](C)CN(C)C)cc2)c2c1[nH]c(=O)c1sccc12`: the Potency in assay [1] is 0.0184 µM (active); in assay [2] it was 0.0092 µM (active); in assay [3], 0.0891 µM (active); in assay [4], 0.251 µM (active).
For `C[C@@H](Oc1cc(C(=O)Nc2ccc(C(=O)N3CCN(C)CC3)cc2)nnc1N)c1c(Cl)ccc(F)c1Cl`, the Potency is 1.66 µM (active) in assay [1], 2.63 µM (active) in assay [2], 17.8 µM (active) in assay [3] and 2.82 µM (active) in assay [4].
`NC(=O)c1nc(F)c[nH]c1=O`: the Potency result in assay [1], in assay [2] and in assay [4] was “inactive” each time. Besides, in assay [3], the activity (max response) was 0.237%.
For `CCCCC1=NC2(CCCC2)C(=O)N1Cc1ccc(-c2ccccc2-c2nn[nH]n2)cc1`, the Potency entry in assay [1], in assay [2] and in assay [4] was “inactive” each time. Further, the activity (max response) in assay [3] is 8.5%.
